# TbPYK inhibitor = inhibitors of Trypanosoma brucei pyruvate kinase. Q57TT1. TbPYK enzyme, Kinase-Glo Plus ATP luminescence, 45 min. Potency, µM (highest dose often 76.8 µM), for inactives: at the highest dose activity, negative = inhibition, actives largely listed as inhibitors. actives 0.12% (n = 410,000). AID 624173; also: potency is read from the fitted curve at half-maximal effect; % is scaled to controls: 0 for no effect and ±100 for the full control effect; nearly all actives have a fitted effect of over 50% in size
#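 T. brucei PYK with substrate was exposed to pin-transferred compounds across a concentration series, then started with 130 uM ADP (final). After 45 min at room temperature, Kinase-Glo Plus luminescence was read, normalized and curve-fitted.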
# Shiga inhibitor = inhibitors of Shiga toxin in Vero cells | inhibition, % at 38.7 µM | Vero cells, Shiga toxin protein synthesis inhibition reporter | actives 9.2% (n = 290,000); in the data active = inhibition mostly above about 28%, no sharp cut-off; inactive = mostly below about 43%; also: 0% is about no effect
# LmPK inh = inhibitors of Leishmania mexicana pyruvate kinase; purified LmPK, Kinase-Glo ATP luminescence, 1 h; Potency, µM (highest dose often 57.5 µM), for inactives: at the highest dose activity change, negative = inhibition, most hits filed as inhibitors; actives 0.37% (n = 290,000); AID 1721; also: potency is read from the fitted curve at half-maximal effect; % is scaled to controls: 0 for no effect and ±100 for the full control effect
#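 ATP generated from ADP (0.1 mM) and PEP (0.5 mM) by 0.1 nM LmPK over 1 h at room temperature (pH 7.2 imidazole buffer) was detected by coupled luciferase luminescence. Values were normalized to uninhibited and no-enzyme wells.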
# FBPA Giardia inh = Giardia lamblia aldolase inhibition | A8B2U2 | purified Giardia FBPA | Potency, µM (doses to about 59.6 µM), for the others: at the highest dose activity, negative = inhibition, actives largely listed as inhibitors | actives 0.71% (n = 290,000) | AID 2451; also: potency is read from the fitted curve at half-maximal effect; % is scaled to controls: 0 for no effect and ±100 for the full control effect; nearly all actives have a fitted effect of over 55% in size
# Target sequence (A8B2U2 whole entry, looked up): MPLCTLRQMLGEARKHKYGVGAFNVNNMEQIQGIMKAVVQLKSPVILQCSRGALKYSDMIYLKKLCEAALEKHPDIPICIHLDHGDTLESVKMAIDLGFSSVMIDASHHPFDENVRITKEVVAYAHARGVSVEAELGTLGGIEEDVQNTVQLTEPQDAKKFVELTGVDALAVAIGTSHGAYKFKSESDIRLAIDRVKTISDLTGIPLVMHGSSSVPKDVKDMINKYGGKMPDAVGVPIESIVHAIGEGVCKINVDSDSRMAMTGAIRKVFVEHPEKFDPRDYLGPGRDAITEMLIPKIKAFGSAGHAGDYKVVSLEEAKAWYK
#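 40 nM FBPA preincubated 10 min at RT with compound (up to 57.5 uM final), then substrate plus GAPDH/TPI/NAD/arsenate coupling and diaphorase/resazurin added. Fluorescence read after 20 min at RT, 525/598 nm.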
# CHX counter = counter-screen for Shiga toxin inhibitors: cycloheximide protein synthesis inhibition; cell reporter, cycloheximide protein synthesis inhibition counterscreen; max response, %; actives 12% (n = 300,000); AID 2314; in the data active = max response mostly above about 13%, no sharp cut-off; inactive = mostly below about 14%; also: read at 38.3 µM for the half of the compounds with a filed dose; 0% is about no effect
# Sm TGR block = S. mansoni TGR enzyme inhibition. Q962Y6. purified TGR, DTNB reduction, TNB absorbance 405 nm. Potency, µM (titrated, usually from 114 µM), for the others: top-dose activity change, negative = inhibition, hits mostly inhibitors. actives 3% (n = 360,000). AID 485364; also: potency is read from the fitted curve at half-maximal effect; % is scaled to controls: 0 for no effect and ±100 for the full control effect; nearly all actives have a fitted effect of over 60% in size
#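 Kinetic colorimetric format: TGR-catalysed, NADPH-driven DTNB reduction monitored via TNB absorbance. Enzyme dispensed at 20 nM; compound exposure 15 min at room temperature before reaction start.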
# Starred values were filed as active, the others as inactive; ? = inconclusive; nt = not tested or not shown; + = active, no number; [ ] = remark or other dose. Shown is part of a subset that was picked to be rich in hits. Unless noted, calls follow the shape of the dose curve; as a rule, active = well fitted curve in the direction sought with a large enough effect; inconclusive = small, poorly fitted or top-dose-only effect, or another doubt; inactive = no such curve, though single readings can be large; an effect the other way counts as inactive or inconclusive.
SMILES,TbPYK inhibitor,Shiga inhibitor,LmPK inh,FBPA Giardia inh,CHX counter,Sm TGR block
COc1ccc(N2CCC(CNS(=O)(=O)c3cccc(C(F)(F)F)c3)C2)cc1 (stereo not drawn),-18.3%,-2.5,0.1%,?,3.4,31.6µM*
CCOC(=O)CC(=O)CSc1ccc2nnc(-c3ccc(F)cc3)n2n1,0.8%,8.4,2.6%,8.9%,-4.8,0.0%
O=C(Nc1ccc(C(=O)N2CCOCC2)cc1)Nc1cccc(Cl)c1,1.9%,65.0*,-18.3%,-2.4%,44.4*,-6.1%
CC(=O)Oc1ccc(-c2csc(Nc3ccccn3)n2)cc1,-12.6%,nt,nt,nt,nt,nt
O=C(NN=Cc1c(O)ccc2ccccc12)c1ccc2c(c1)OCO2,-0.8%,nt,nt,nt,nt,nt
Cc1cc(C(=O)Nc2ccccc2)c2ccccc2n1,-1.5%,-13.6,-7.4%,-0.7%,-2.8,17.9%
COc1ccc(C(=O)c2c[nH]c(C(=O)N=CN(C)C)c2)cc1,-1.6%,41.7*,1.4%,-1.3%,20.1*,-4.2%
O=C(CN1CCCCC1)N/N=C/c1cc2ccccc2nc1Cl,-1.1%,29.2,0.8%[11.5 µM],5.2%,13.6,9.1%
CC#CCCCC(=O)Nc1cccc(C(=O)O)c1,-1.6%,81.9*,1.7%,-0.2%,25.4*,-34.5%
CNc1ccc(Br)cc(C(=O)/C=C/c2cccc(Cl)c2Cl)c1=O,-15.1%,-14.6,0.1%,?,-1.6,2.51µM*
Cc1cc2ncc(C(N)=O)cn2n1,6.5%,20.4,1.3%,2.6%,-3.5,19.2%
COc1ccc(NC(=O)CNC(=O)c2ccco2)cc1,-1.7%,72.6*,-6.8%,1.6%,50.6*,8.8%
CCc1ccc(NS(=O)(=O)c2ccc(-c3cc(C)no3)cc2)cc1,-8.2%,nt,nt,nt,nt,-0.9%
Cc1cc(-n2c(C)cc(C(=O)CCl)c2C)no1,5.4%,-18.3,-0.6%,-2.2%,7.2,8.91µM*
O=C(COCc1cc(-c2ccc3c(c2)OCO3)on1)N1CCCCC1,0.2%,75.8*,-1.3%,nt,68.2*,-18.4%
Cc1cccc(Nc2nnc(SCC(=O)NCc3cccs3)s2)c1,-1.1%,62.4*,1.6%,6.1%,19.3*,nt
Clc1cccc(/C(Cc2nc3ccccc3[nH]2)=N\Nc2ccccc2)c1,-10.6%,54.7*,-4.1%,0.2%,54.1*,4.0%
O=S(=O)(c1ccc(SCCOc2ccc(Cl)cc2)nc1)N1CCCC1,-9.2%,nt,nt,nt,nt,2.3%
CC(C)(C)NC[C@H](O)c1cc(O)cc(O)c1,3.8%,nt,nt,-25.8%[21.7 µM],nt,nt
Cc1cccc(Nc2nnc(SCC(=O)Nc3cccc(S(=O)(=O)N4CCCCC4)c3)s2)c1,-3.8%,77.5*,-2.5%,-2.3%,29.2*,-8.8%
CNC(=O)COC(=O)c1ccccc1Nc1ccccc1,3.5%,117.6*,-2.9%,-0.6%,16.8*,0.0%
COc1cccc(CC(=O)Nc2ncc(C)s2)c1,-4.6%,24.2,1.1%,7.9%,11.0,-7.2%
Cc1ccc(S(=O)(=O)Cc2cc(F)c([N+](=O)[O-])cc2[N+](=O)[O-])cc1,-2.4%,46.0*,3.2%,-5.3%,21.6*,1.78µM*
CS(=O)(=O)c1ccc2nc(NC(=O)c3ccc(Cl)cc3)sc2c1,-0.2%,16.7,1.5%,-13.2%,15.6*,-4.9%
CCCn1c(N)c(N(CCOC)C(=O)CSc2c(Cl)cccc2Cl)c(=O)[nH]c1=O,-8.7%,nt,nt,nt,nt,nt
SMILES,TbPYK inhibitor,Shiga inhibitor,LmPK inh,FBPA Giardia inh,CHX counter,Sm TGR block
Cc1ccc(N2CC(C(=O)N3CCC(C(=O)Nc4nnc(C(C)(C)C)s4)CC3)CC2=O)cc1 (stereo not drawn),1.5%,-6.9,-2.6%,-2.9%,-6.2,-5.4%
COc1ccc(-c2cc(=O)[nH][nH]2)cc1OC,-1.8%,1.9,4.0%,-28.5%,1.4,14.7%
CC(=O)c1ccc(-c2c(C)cc3oc(=O)cc(-c4ccccc4)c3c2C)cc1,0.0%,+,nt,5.2%[89.2 µM],29.5*,nt
O=C(CCC(=O)N1CCN(c2cccc(Cl)c2)CC1)N1CCN(c2ccccc2)CC1,2.1%,-13.7,-3.0%,1.4%,-3.3,0.8%
CC(CC(=O)O)CC(=O)Nc1cccc([N+](=O)[O-])c1 (stereo not drawn),2.3%,-9.1,6.6%,-0.8%,-2.0,15.7%
Cc1ccc(N2C(=O)CC(Sc3nc4ccccc4o3)C2=O)cc1Cl (stereo not drawn),-0.9%,4.0,1.4%,-8.4%,5.9,12.6µM*
O=c1oc2ccccc2cc1-c1cn2cccnc2n1,nt,102.8*,-18.7%,-3.7%,57.1*,-15.9%
CNC(=S)N/N=C1\C(=O)c2cccc3cccc1c23,0.1%,22.5,-0.4%,-0.9%,22.8*,-3.0%
Cc1c(NC(=O)C(F)(F)F)ccc2nc3c(=O)n(C)c(=O)n(C)c3nc12,-1.3%,nt,nt,nt,nt,0.0%
COc1ccc(OC)c(NC(=O)c2cccc(S(=O)(=O)N(Cc3ccccc3)c3ccccc3OC)c2)c1,-1.8%,-6.0,5.6%,-3.6%,1.5,-6.5%
CC(=O)c1cccc(NC(=O)c2cc(C(C)C)on2)c1,1.1%,83.6*,5.4%,-20.5%,40.0*,-25.9%
Cc1sc2c(c1C)CN(CCN1CCOCC1)CN2C(=O)c1ccccc1,-6.8%,55.4,0.4%,1.0%,19.9*,79.4µM*
COc1ccc(C(=O)N2CCCC(Nc3ccc(F)cc3)C2)cc1F (stereo not drawn),-5.7%,-7.5,2.1%,13.9%,-1.9,-21.0%
COc1ccc(C2CC(=O)Nc3c2c(C)nn3-c2nncc(-c3ccc(C)cc3)n2)c(OC)c1OC (stereo not drawn),-12.1%,nt,nt,nt,nt,-6.2%
O=C(Nc1ccccc1)C1=C[C@H](C2CCCCC2)C[C@H](OCc2ccc(CO)cc2)O1,0.6%,55.1*,3.9%,-12.1%,43.4*,-15.2%
CC(=O)N/N=C(\C)c1cccc(NC(=O)c2cccs2)c1,3.5%,-1.7,1.9%,-1.6%,1.4,-5.9%
CN(C)c1ccc(/C=N/NC(=O)c2ccc3c(c2)OCO3)cc1,-1.9%,91.4*,-13.4%,-4.9%,38.9*,-10.1%
S=c1nc(-c2ccc(Br)cc2)oc2c1CCCC2,5.7%,4.8,1.6%,-20.6%,32.9,-11.2%
Cc1csc2nc(COc3cccc(NC(=O)c4ccccc4F)c3)cc(=O)n12,-7.2%,nt,nt,nt,nt,6.8%
O=C(O)Cc1ccc(NC(=O)Nc2ccc3c(c2)OCO3)cc1,0.8%,47.0*,-0.1%,2.4%,34.8*,4.4%
C[C@H](NC(=O)/C(C#N)=C/c1ccc(O)c(O)c1)c1ccccc1,nt,nt,nt,-6.5%,nt,nt
COc1ccccc1N1CCN(C(=O)c2ccoc2C)CC1,-9.0%,-15.0,0.3%,-2.2%,1.2,44.7µM*

# Assay outcomes as filed in PubChem BioAssay.
